For 1 molecule, survival results are on record in PubChem BioAssay AID504376 (National Center for Advancing Translational Sciences (NCATS), 2011).

The source made the active and inactive calls. The rule behind the calls is not given here.

The nature of this assay: Clonogenic survival assay for Identifying a Potential Treatment of Ataxia-Telangiectasia:SAR for Probe. The settings on record: ATM-null F2111 fibroblasts, NCS clonogenic survival, 14 d. An excerpt:
NIH Chemical Genomics Center [NCGC] NIH Molecular Libraries Probe Centers Network [MLPCN] MLPCN Grant: MH089030-01 Assay Submitter (PI): Wei Zheng and Yosef Shiloh Ataxia-telangiectasia (A-T) is a devastating and progressive disease for which, there is no cure. Although A-T is a multisystem disease, it is stereotyped characterized by its neurological symptoms such as truncal ataxia, due to cerebellar cortical degeneration of the Purkinje and granule cells. Other symptoms of A-T are telangiectasias (dilated blood vessels), primary immunodeficiency, marked sensitivity to ionizing radiation (IR), chromosomal instability and predisposition to cancer. The underlying genetic cause of A-T is null mutations in the ATM (A-T mutated) gene. ATM is a nuclear serine/threonine kinase that functions as a master regulator of the cellular responses to double strand breaks (DSBs) in the DNA. Upon activation by DSBs, ATM phosphorylates a plethora of downstream targets, including KAP-1 on […]. KAP-1 phosphorylation occurs shortly in response to DSBs and mediates global chromatin relaxation, which facilitates DSB repair. To screen for small molecules that will compensate for the loss of ATM in cells derived from A-T patients, we monitored KAP-1 phosphorylation as a readout for ATM-like activity using an AlphaLISA assay. Active compounds should protect the A-T cells from the damage by NCS treatment and form normal colonies.
ATM null (F2111) cells are treated with various doses of the radiomimetic drug neocarzinostatin (NCS) and plated at densities of 200-5000 cells/[…]. 24 hr later the cells were either treated or not treated with Rottlerin, and 30 min later NCS was added for an additional 30 minutes. Then the medium was replaced with fresh medium and plates were incubated for 14 days until colonies could be visualized. After fourteen days, the cultures are fixed and stained and colonies scored manually. Colony survival in absence of NCS was normalized to 100% survival for each compound concentration.

On to `CC(=O)c1c(O)c(C)c(O)c(Cc2c(O)c3c(c(C(=O)/C=C/c4ccccc4)c2O)OC(C)(C)C=C3)c1O`, for which the survival by setting is: (at 30 µM, stronger effect = higher value) 43% (active); (measured here: 10 ng/ml NCS, no compound) 35%; (measured here: 20 ng/ml NCS, at 30 µM, stronger effect = higher value) 33%; (measured here: 40 ng/ml NCS, at 30 µM, stronger effect = higher value) 15%.
